AmpC inh no detg: AmpC beta-lactamase inhibition without detergent | Potency, µM (doses to about 57.1 µM), most hits filed as inhibitors | AID 485341 | AmpC nitrocefin hydrolysis, absorbance 480 nm, 0.0001% Triton | 0.52% of 330,000 active | P00811; note: nearly all actives have a fitted effect of over 20% in size
Target sequence (P00811 whole entry, looked up): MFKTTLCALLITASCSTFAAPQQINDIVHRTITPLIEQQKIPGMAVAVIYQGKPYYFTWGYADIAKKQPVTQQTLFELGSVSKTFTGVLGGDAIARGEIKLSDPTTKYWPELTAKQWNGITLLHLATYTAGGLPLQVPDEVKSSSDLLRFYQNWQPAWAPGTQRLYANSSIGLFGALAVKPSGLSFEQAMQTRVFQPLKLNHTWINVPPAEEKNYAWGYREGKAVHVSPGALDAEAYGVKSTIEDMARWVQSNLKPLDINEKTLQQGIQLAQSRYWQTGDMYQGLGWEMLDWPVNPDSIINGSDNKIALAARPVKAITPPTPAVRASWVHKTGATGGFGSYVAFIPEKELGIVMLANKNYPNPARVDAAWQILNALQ
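AmpC (5.3 nM in the dispensed reagent) in 20 mM phosphate pH 7.0 with 0.01% (detergent screen) or 0.0001% Triton X-100 was preincubated with compounds for 15 min at room temperature. Nitrocefin was then added from an 800 uM solution, and hydrolysis was followed at 480 nm.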
CHX counter: counter-screen for Shiga toxin inhibitors: cycloheximide protein synthesis inhibition | cell reporter, cycloheximide protein synthesis inhibition counterscreen | max response, % | 12% of 300,000 active | AID 2314; in the data active = max response mostly above about 13%, no sharp cut-off; inactive = mostly below about 14%; note: read at 38.3 µM for the half of the compounds with a filed dose
NS1 inh: blocks influenza NS1 protein function; Potency, µM (top dose mostly 46.1 µM); 0.4% of 270,000 active; AID 2326; calls by dose curve; note: actives are rising curves; nearly all actives have a fitted effect of over 50% in size
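OD600 was taken as the measure of yeast growth restored by compound in an NS1-expressing S. cerevisiae strain. Cells had been washed out of glucose medium and diluted 1:100 into galactose -URA medium, pH 6.0.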
AmpC inh detg: AmpC beta-lactamase inhibition with detergent present; P00811; AmpC hydrolysis of nitrocefin, absorbance 480 nm, 0.01% Triton; 0.041% of 370,000 active; Potency, µM (series often up to 114 µM), usual class: inhibitors; note: nearly all actives have a fitted effect of over 25% in size
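20 mM phosphate pH 7.0 + 0.01% (detergent screen) or 0.0001% Triton X-100; 5.3 nM AmpC reagent; cpd preinc 15 min RT; nitrocefin (800 uM stock) to start; A480 q20 s × 4 min; Activity was normalised to no-enzyme and no-compound control wells.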
Shiga toxin inh: blocks Shiga toxin action in Vero cells; Vero cells, Shiga toxin protein synthesis inhibition reporter; 9.2% of 290,000 active; inhibition, % at 38.7 µM; AID 2315; in the data active = inhibition mostly above about 28%, no sharp cut-off; inactive = mostly below about 43%
Hits are given with their value; – = inactive; ? = inconclusive; · = no result shown; [ ] = remark or other dose. Many of the other results were omitted from the sample, so hits are more common in it than they were. Unless noted, calls come from the whole dose curve; as a rule, active = well fitted curve in the direction sought with a large enough effect; inconclusive = small, poorly fitted or top-dose-only effect, or another doubt; inactive = no such curve, though single readings can be large; an effect the other way counts as inactive or inconclusive.

SMILES	AmpC inh no detg	CHX counter	NS1 inh	AmpC inh detg	Shiga toxin inh
Cc1ccc(Nc2cc(-c3ccccc3)nc(C)n2)cc1	·	·	·	–	·
COc1ccc(CNC(=O)C2=CC(c3cccc(OC)c3)=NS(=O)(=O)N2C)cc1	·	·	·	–	·
Clc1ccc(Cl)c(SCCCN2CCNCC2)c1	·	·	–	·	·
CCOC(=O)C1CCCN(C(=O)CC(C)c2ccccc2)C1 (stereo unspecified)	–	101.1	–	–	168.5
COc1ccc(-c2cn[nH]c2N)cc1	–	–	–	–	–
COc1ccc(C(=O)CNc2ccccc2CO)cc1	–	42	·	–	111
Cc1nn(-c2ccccc2)c(Cl)c1/C=N\NC(=O)c1cncc(Br)c1	–	–	–	–	–
C/C(=N/NC(=O)c1ccccn1)c1ccncc1	–	36	–	–	92
Cc1ccc(C(=O)Nc2ccc(C(=O)NCC3CCCO3)cc2)cc1 (stereo unspecified)	–	–	–	–	–
O=C(Nc1cccc(NC(=O)c2cccc([N+](=O)[O-])c2)n1)c1cccc([N+](=O)[O-])c1	–	–	–	?	·
CCOC(=O)c1cnc2c(ccc3ccccc32)c1Nc1ccc(C(C)=O)cc1	·	·	·	–	·
Cc1ccc2nc(C(=O)N3CCCC(Nc4ccc(F)cc4)C3)cn2c1 (stereo unspecified)	–	28.3	–	–	81.0
O=C(Cc1ccccc1F)Nc1ccccc1-c1ccccc1	–	27	·	–	70
COc1ccc(-c2cc(C(=O)Nc3cc(Cl)ccc3O)no2)cc1	–	38	–	–	70
COc1cccc(/C=N/Nc2ncnc(N)c2[N+](=O)[O-])c1OC	–	35	–	–	73
CCOc1ncccc1-c1nc(-c2cccs2)no1	–	50	–	–	60
CC(=O)Nc1cc(-c2nc3cc(Cl)ccc3o2)ccc1C	·	·	·	–	·
Cc1ccc(-c2nnc(-c3ccc4ccccc4c3)o2)cc1	·	·	–	·	·
O=C(NCCc1ccccc1)c1ccc(Cl)nc1	–	33	–	?	60
Cc1ccc2c(CN3CCCc4ccccc43)cc(=O)oc2c1C	–	27	–	–	–
CC(NC(=O)[C@H](Cc1c[nH]c2ccccc12)NC(=O)[C@@H]1Cc2ccccc2CN1)c1ccccc1 (stereo partly specified)	–	–	–	?	–
Cc1cc2c(s1)c1cnn(Cc3cccc(Cl)c3)c(=O)c1n2C	·	–	·	·	–
CCN(CC(=O)Nc1ccc(NC(C)=O)cc1)C(=O)CSCc1c(C)noc1C	–	·	·	–	·
COc1ccnc(Oc2ccc(C)cc2)c1C#N	–	37	–	–	121
CCOC(=O)c1cnn(-c2ccccn2)c1N	–	63.4	–	–	99.2
SMILES	AmpC inh no detg	CHX counter	NS1 inh	AmpC inh detg	Shiga toxin inh
O=C(N/N=C/c1ccc([N+](=O)[O-])s1)c1ccccc1	–	20	·	–	–
CCc1nnc(NC(=O)c2ccc(Cl)nc2)s1	–	32	·	?	75
Cc1nn(CCCC(=O)NCCCN2CCN(C)CC2)c(=O)c2c1sc1ccccc12	–	–	–	–	–
COc1ccc(C(=O)On2c(-c3ccc(Br)cc3)nc3ccccc3c2=O)cc1	–	31.9	–	–	92.8
COc1ccccc1CNC(=O)c1ccc(Br)o1	–	–	–	–	–
Cc1ccc(N=C2NC(=O)CC(C(=O)Nc3cc(C(F)(F)F)ccc3Cl)S2)cc1 (stereo unspecified)	·	·	·	–	·
Cc1cc(C(=O)C(C)Cl)c(C)n1Cc1ccco1 (stereo unspecified)	–[11.4 µM]	–	·	–	–
COc1cc(-c2noc(C)c2C#Cc2ccc(N)cc2)cc(OC)c1OC	–	14	–	?	–
Cn1c(=O)n(C)c2cc(N3CCCCC3)c(NC(=O)c3c(F)cccc3F)cc21	·	·	·	–	·
OC(COc1ccc(Cl)cc1)CSc1ccccn1 (stereo unspecified)	–	27	–	–	–
O=C(CN1C(=O)C2CC=CCC2C1=O)Nc1ccc(F)cc1F (stereo unspecified)	–	·	·	–	·
CN(C)CCCNC(=O)C1(O)c2cc(Br)ccc2NC(=O)N1c1ccc(Cl)cc1 (stereo unspecified)	–	–	–	–	–
Clc1ccc(SCc2cc(-c3ccccc3)on2)cc1	–	–	–	–	–
S=c1[nH]nc(-c2ccco2)n1/N=C/C(Cl)=C/c1ccccc1	–	53.4	–	–	72.6
O=C(COc1ncnc2ccccc12)NCCc1ccccc1	–	–	·	–	–
O=C(O)/C=C/c1ccc(S(=O)(=O)NCc2ccco2)cc1	–	–	·	–	–
COc1ccc(CNC(=O)c2sc3nc4n(c(=O)c3c2C)CCCCC4)cc1	·	·	·	–	·
O=C(CSc1ncccc1-c1nc2ccccc2[nH]1)NCc1ccco1	–	40	–	–	56
CC(C)OP(=O)(OC(C)C)C(O)c1ccc2c(c1)OCO2 (stereo unspecified)	–	–	–	?	–
Cc1ccc(CSc2ccc(-c3ccco3)nn2)cc1	–	–	–	–	–
N/C(=N\OC(=O)COc1ccc(Cl)cc1Cl)c1ccccn1	–	35.2	–	–	47.7
CCC(NC(=O)CCc1c(C)c2cc3c(-c4ccccc4)coc3cc2oc1=O)C(=O)O (stereo unspecified)	–	–	?	–	–
COCCOc1ccc(C(F)(F)F)cc1Nc1nc2ccccc2o1	–	30	–	–	100
CC1CCCC(C)N1/N=C/c1ccc(C(=O)O)cc1 (stereo unspecified)	–	–	–	–	–
CCN=C1S/C(=C\c2cn(CC)c3ccccc23)C(=O)N1CC	–	–	–	?	–
SMILES	AmpC inh no detg	CHX counter	NS1 inh	AmpC inh detg	Shiga toxin inh
O=C(NCCc1ccccc1)c1nnc(Cc2cccc(F)c2)o1	·	·	·	–	·
Cc1ccccc1S(=O)(=O)Oc1ccc2ccc(O)cc2c1	–	32.5	–	?	·
CCCn1c(=O)[nH]c(=O)c2c(C(=O)OCC)cc(-c3cccs3)nc21	–	31.4	·	–	44.0
O=C1CN(C(=O)CSc2nc(-c3ccc(Cl)cc3)cs2)c2ccccc2N1	–	–	–	?	–
O=C1Nc2ccccc2/C1=N\c1sc2c(c1C(=O)Nc1ccccc1)CCCC2	–	–	–	–	22
CC(C)(C)c1ccc(C(=O)Nc2nnc(Cc3c[nH]c4ccccc34)s2)cc1	11µM	–	–	–	–
C=CCSc1nncn1/N=C/c1ccc(OC)cc1	–	37	–	?	76
CC(C)(C)NC(=O)NC(=O)CSc1nnc(COc2ccccc2Cl)o1	–	15	–	–	–
CCOC(=O)Nc1ccc(C(=O)Oc2ccccc2)c(O)c1	–	37.4	–	–	103.7
Cc1cnc(C(=O)Nc2cc(F)ccc2C)cn1	–	–	–	–	–
CCOC(=O)Cc1nnc(NC(=O)c2ccccc2OCC)s1	–	–	–	–	–
[N-]=[N+]=Nc1ccc(C(=O)CSC[C@H](NC(=O)CC[C@H](N)C(=O)O)C(=O)NCC(=O)O)cc1	·	·	–	·	·
Cc1ccc(C(=O)O/N=C(\N)c2nonc2N)cc1	–	47	–	–	51
Cc1ccc(C(=O)N2CCC(c3c[nH]c4ccccc34)(c3c[nH]c4ccccc34)CC2)cc1	·	·	·	–	·
COCCCn1c(SCC(=O)N2CCOCC2)nc2cc(Cl)ccc2c1=O	–	·	·	–	·
Cc1ccc(C(=O)/C=C2/NC(=O)CS2)cc1	–	25	–	–	45
O=C(Nc1ccc(-c2nc3cc(Cl)ccc3o2)cc1)c1cc(Br)ccc1Cl	·	·	·	–	·
Cn1c(=O)c2sccc2n2c(CCCC(=O)NCc3ccco3)nnc12	–	–	–	–	–
Cc1ccc(NNC(=O)C(=O)N2CCCCC2)cc1	–	–	–	?	–
